The source of these data is the supplement of paper PMC7556523.

A number with no mark means an inactive call.

One assay has as its system Sporothrix brasiliensis CBS 133006. Nature of the assay: growth inhibition relative to untreated control; higher = more growth inhibition (more antifungal activity), active = 80 or more; extreme values may be limits of the assay. The conditions noted are these: 1 µM; 48 h. The method in brief: (§1)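 Library compounds at a final 1 μM were incubated with yeast-form cells of the reference isolates (1 x 10^5 CFU/ml) for 48 h at 35°C in 5% CO2. Growth was judged by inverted light microscopy and measured spectrophotometrically in quadruplicate runs. Values give percent growth inhibition relative to untreated cells.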
As for `Nc1ncnc2c1ncn2C[C@@H](O)[C@@H](O)C(=O)O`, the growth inhibition was 5%.

With `O=C(NCCN1CCCC1)c1cc(NCCCCN2CCC(F)(F)CC2)nc2ccc(Cl)cc12`, the growth inhibition was 2.75%.

As for `O[C@@H](c1cc(C(F)(F)F)nc2c(C(F)(F)F)cccc12)[C@H]1CCCCN1`, the growth inhibition is 6%.

As to `CNC(=O)C1Cc2ccccc2N1C(=O)Cc1ccc(F)cc1` (stereo unspecified), the growth inhibition is 32.2%.

Turning to `Nc1ncnc2c1c(-c1cnc3ccccc3c1)nn2CC1CCNCC1`, the growth inhibition was 13.2%.

Consider `c1coc(CNc2nc(N3CCCCC3)nc3ccccc23)c1`, for which the growth inhibition is 4.25%.

For the compound `CCc1ccc(C(NCc2nc(N)nc(N(C)C)n2)C(C)C)cc1` (stereo unspecified), the growth inhibition was 0%.

On to `C[C@H](C(N)=O)N1CCCC[C@H]1c1ccc(OCc2cccc(F)c2)cc1`, for which the growth inhibition was 6.5%.

As for `CN1CCC(c2cc(-c3ccncc3)c(-c3ccc(F)cc3)[nH]2)CC1`, the growth inhibition was 9%.

In the case of `COc1ccc(CCN2CCC(NCc3cccc(N(C)C)c3)CC2)cc1`, the growth inhibition is 29%.

Take `Cc1nc(-c2ccccn2)nc(N(C)CCc2ccccc2)c1Cl`: the growth inhibition is 80.8% (active).

On to `COc1ccc(N(CCc2cccc(C)n2)C(C)=O)cc1`, for which the growth inhibition was 0%.

For `CC(C)n1ncc2c(C(=O)NCC(c3cccs3)N3CCOCC3)cc(-c3ccccc3)nc21` (stereo unspecified), the growth inhibition is 2%.

With `Cc1nc(-c2cccc(NCc3ccccc3)c2)[nH]c1C`, the growth inhibition was 1.25%.

`Nc1nccc2ccc(-c3ccc4nccn4c3)cc12`: the growth inhibition is 5.5%.

For the compound `C[C@H](c1ccc2c(c1)CCCC2)N(C)c1ncc2c(N)nc(N)nc2n1`, the growth inhibition was 10%.

On to `COc1cc(NC(=O)Cc2nn(C)c(=O)c3ccccc23)ccc1Cl`, for which the growth inhibition was 4.5%.

For the compound `c1ccc(-c2nc(NC3CCCCC3)cc(C3CC3)n2)nc1`, the growth inhibition is 16.8%.

Regarding `Cc1ncc(-c2ccnc(Nc3ccc(S(C)(=O)=O)cc3)n2)n1C(C)C`, the growth inhibition was 37%.

`CN1CCN(S(=O)(=O)c2ccc(-c3ccc4c(Nc5ccc6nn[nH]c6c5)ccnc4c3)cc2)CC1`: the growth inhibition was 4.25%.

`Cc1nn2c(O)c3c(nc2c1-c1ccc(F)cc1)CCCC3`: the growth inhibition is 7%.

In the case of `COc1cncc(-c2cncc(N3CCN(c4ccncc4)CC3)n2)c1`, the growth inhibition is 34.2%.

Take `CCOC(=O)c1c(NC(=O)c2c(F)c(F)c(F)c(F)c2F)sc(C(N)=O)c1C`: the growth inhibition was 13.8%.

Take `CNC(=O)c1cc(S(=O)(=O)N2CCN(c3ccccn3)CC2)cs1`: the growth inhibition was 0%.

Turning to `CC1=Nc2ccc(Cl)cc2C(c2ccccc2)N1CCNC(=O)CN(C)C` (stereo unspecified), the growth inhibition was 22.8%.

Regarding `O=C(c1ccc(NCCO)cc1)C1C[C@H]1c1ccc(Cl)cc1` (stereo partly specified), the growth inhibition is 2%.

As to `O=C(NC1CC1)c1ccc(N2CCOc3ccc(Cl)cc32)s1`, the growth inhibition was 7%.

Consider `Cc1ccccc1CN1CCC(O)(c2ccc(Cl)c(C(F)(F)F)c2)CC1`, for which the growth inhibition was 0%.

On to `CCCn1nnc(NC(=O)COc2ccc(C3CCCCC3)cc2)n1`, for which the growth inhibition was 13.2%.

As to `Nc1nc2cc(-c3cncc(Oc4ccc(F)cc4)c3)ccc2[nH]1`, the growth inhibition is 8.5%.

In the case of `CC1(C)Cc2c(c(N3CCOCC3)nc3snc(Br)c23)CO1`, the growth inhibition is 4.5%.

With `O=C(Nc1ccc2c(c1)B(O)OC2)c1ccccc1C(F)(F)F`, the growth inhibition was 13.5%.

`Cc1cc(NC(=O)c2ccc(Oc3ccc(Cl)cc3O)o2)no1`: the growth inhibition was 18.8%.

As to `O=C(NC1CCCCC1)N1CCN(Cc2ccc3c(c2)OCO3)CC1`, the growth inhibition is 9.25%.

In the case of `CN1CCCC1CCO[C@](C)(c1ccccc1)c1ccc(Cl)cc1` (stereo partly specified), the growth inhibition was 11.8%.

`CCOc1ccc(-c2nc(CNCCc3ccc(F)cc3)cs2)cc1`: the growth inhibition is 3.75%.

Turning to `Cc1[nH]c2cc(F)cc(F)c2c(=O)c1-c1ccc(Oc2ccc(OC(F)(F)F)cc2)cc1`, the growth inhibition is 2.25%.

In the case of `Cc1ccc2nc(C)c(-c3ccn(Cc4ccccc4)n3)n2c1`, the growth inhibition is 44.8%.

A further assay concerns Sporothrix schenckii ATCC 32286. The description is as above. As to conditions: 1 µM; 48 h. In a few lines: as §1
Take `Nc1ncnc2c1ncn2C[C@@H](O)[C@@H](O)C(=O)O`: the growth inhibition is 11.8%.

On to `O=C(NCCN1CCCC1)c1cc(NCCCCN2CCC(F)(F)CC2)nc2ccc(Cl)cc12`, for which the growth inhibition is 8.5%.

Consider `O[C@@H](c1cc(C(F)(F)F)nc2c(C(F)(F)F)cccc12)[C@H]1CCCCN1`, for which the growth inhibition was 15.2%.

For `CNC(=O)C1Cc2ccccc2N1C(=O)Cc1ccc(F)cc1` (stereo unspecified), the growth inhibition was 3.25%.

Regarding `Nc1ncnc2c1c(-c1cnc3ccccc3c1)nn2CC1CCNCC1`, the growth inhibition was 15.5%.

Consider `c1coc(CNc2nc(N3CCCCC3)nc3ccccc23)c1`, for which the growth inhibition was 13.5%.

With `CCc1ccc(C(NCc2nc(N)nc(N(C)C)n2)C(C)C)cc1` (stereo unspecified), the growth inhibition is 8.75%.

On to `C[C@H](C(N)=O)N1CCCC[C@H]1c1ccc(OCc2cccc(F)c2)cc1`, for which the growth inhibition was 10%.

On to `CN1CCC(c2cc(-c3ccncc3)c(-c3ccc(F)cc3)[nH]2)CC1`, for which the growth inhibition is 10%.

Turning to `COc1ccc(CCN2CCC(NCc3cccc(N(C)C)c3)CC2)cc1`, the growth inhibition was 9.75%.

Take `Cc1nc(-c2ccccn2)nc(N(C)CCc2ccccc2)c1Cl`: the growth inhibition is 34.8%.

With `COc1ccc(N(CCc2cccc(C)n2)C(C)=O)cc1`, the growth inhibition is 1.25%.

On to `CC(C)n1ncc2c(C(=O)NCC(c3cccs3)N3CCOCC3)cc(-c3ccccc3)nc21` (stereo unspecified), for which the growth inhibition was 12.8%.

With `Cc1nc(-c2cccc(NCc3ccccc3)c2)[nH]c1C`, the growth inhibition was 10.2%.

For `Nc1nccc2ccc(-c3ccc4nccn4c3)cc12`, the growth inhibition is 13.5%.

Consider `C[C@H](c1ccc2c(c1)CCCC2)N(C)c1ncc2c(N)nc(N)nc2n1`, for which the growth inhibition is 0%.

Consider `COc1cc(NC(=O)Cc2nn(C)c(=O)c3ccccc23)ccc1Cl`, for which the growth inhibition was 0%.

For the compound `c1ccc(-c2nc(NC3CCCCC3)cc(C3CC3)n2)nc1`, the growth inhibition was 38.2%.

For the compound `Cc1ncc(-c2ccnc(Nc3ccc(S(C)(=O)=O)cc3)n2)n1C(C)C`, the growth inhibition is 2.5%.

As for `CN1CCN(S(=O)(=O)c2ccc(-c3ccc4c(Nc5ccc6nn[nH]c6c5)ccnc4c3)cc2)CC1`, the growth inhibition was 7.5%.

Take `Cc1nn2c(O)c3c(nc2c1-c1ccc(F)cc1)CCCC3`: the growth inhibition was 6.5%.

For `COc1cncc(-c2cncc(N3CCN(c4ccncc4)CC3)n2)c1`, the growth inhibition was 0%.

On to `CCOC(=O)c1c(NC(=O)c2c(F)c(F)c(F)c(F)c2F)sc(C(N)=O)c1C`, for which the growth inhibition was 0%.

As for `CNC(=O)c1cc(S(=O)(=O)N2CCN(c3ccccn3)CC2)cs1`, the growth inhibition is 18.2%.

For the compound `CC1=Nc2ccc(Cl)cc2C(c2ccccc2)N1CCNC(=O)CN(C)C` (stereo unspecified), the growth inhibition was 0%.

On to `O=C(c1ccc(NCCO)cc1)C1C[C@H]1c1ccc(Cl)cc1` (stereo partly specified), for which the growth inhibition was 8.5%.

Turning to `O=C(NC1CC1)c1ccc(N2CCOc3ccc(Cl)cc32)s1`, the growth inhibition is 11.8%.

As for `Cc1ccccc1CN1CCC(O)(c2ccc(Cl)c(C(F)(F)F)c2)CC1`, the growth inhibition was 0%.

Consider `CCCn1nnc(NC(=O)COc2ccc(C3CCCCC3)cc2)n1`, for which the growth inhibition is 0.5%.

As to `Nc1nc2cc(-c3cncc(Oc4ccc(F)cc4)c3)ccc2[nH]1`, the growth inhibition was 18.5%.

Take `CC1(C)Cc2c(c(N3CCOCC3)nc3snc(Br)c23)CO1`: the growth inhibition is 6.5%.

For the compound `O=C(Nc1ccc2c(c1)B(O)OC2)c1ccccc1C(F)(F)F`, the growth inhibition was 20.5%.

For the compound `Cc1cc(NC(=O)c2ccc(Oc3ccc(Cl)cc3O)o2)no1`, the growth inhibition is 2.75%.

For the compound `O=C(NC1CCCCC1)N1CCN(Cc2ccc3c(c2)OCO3)CC1`, the growth inhibition is 17.2%.

In the case of `CN1CCCC1CCO[C@](C)(c1ccccc1)c1ccc(Cl)cc1` (stereo partly specified), the growth inhibition was 14.8%.

With `CCOc1ccc(-c2nc(CNCCc3ccc(F)cc3)cs2)cc1`, the growth inhibition is 15.5%.

Consider `Cc1[nH]c2cc(F)cc(F)c2c(=O)c1-c1ccc(Oc2ccc(OC(F)(F)F)cc2)cc1`, for which the growth inhibition is 9.5%.

Regarding `Cc1ccc2nc(C)c(-c3ccn(Cc4ccccc4)n3)n2c1`, the growth inhibition is 36.5%.
